# Screening data from PubChem BioAssay.
# A selection: hits, their analogues and other compounds. The true share with any hit is near 7.4%.
# NPR1 antag: human Npr1 receptor antagonism; Potency, µM (highest dose often 46.3 µM), for inactives: at the top dose activity change, negative = inhibition, usual class: inhibitors; HEK293 hNpr1 GloSensor cGMP, ANP-stimulated luminescence; 76,000 tested, 1.6% active; P16066; calls by dose curve; also: nearly all actives have a fitted effect of over 60% in size
# Target sequence (P16066 whole entry, looked up): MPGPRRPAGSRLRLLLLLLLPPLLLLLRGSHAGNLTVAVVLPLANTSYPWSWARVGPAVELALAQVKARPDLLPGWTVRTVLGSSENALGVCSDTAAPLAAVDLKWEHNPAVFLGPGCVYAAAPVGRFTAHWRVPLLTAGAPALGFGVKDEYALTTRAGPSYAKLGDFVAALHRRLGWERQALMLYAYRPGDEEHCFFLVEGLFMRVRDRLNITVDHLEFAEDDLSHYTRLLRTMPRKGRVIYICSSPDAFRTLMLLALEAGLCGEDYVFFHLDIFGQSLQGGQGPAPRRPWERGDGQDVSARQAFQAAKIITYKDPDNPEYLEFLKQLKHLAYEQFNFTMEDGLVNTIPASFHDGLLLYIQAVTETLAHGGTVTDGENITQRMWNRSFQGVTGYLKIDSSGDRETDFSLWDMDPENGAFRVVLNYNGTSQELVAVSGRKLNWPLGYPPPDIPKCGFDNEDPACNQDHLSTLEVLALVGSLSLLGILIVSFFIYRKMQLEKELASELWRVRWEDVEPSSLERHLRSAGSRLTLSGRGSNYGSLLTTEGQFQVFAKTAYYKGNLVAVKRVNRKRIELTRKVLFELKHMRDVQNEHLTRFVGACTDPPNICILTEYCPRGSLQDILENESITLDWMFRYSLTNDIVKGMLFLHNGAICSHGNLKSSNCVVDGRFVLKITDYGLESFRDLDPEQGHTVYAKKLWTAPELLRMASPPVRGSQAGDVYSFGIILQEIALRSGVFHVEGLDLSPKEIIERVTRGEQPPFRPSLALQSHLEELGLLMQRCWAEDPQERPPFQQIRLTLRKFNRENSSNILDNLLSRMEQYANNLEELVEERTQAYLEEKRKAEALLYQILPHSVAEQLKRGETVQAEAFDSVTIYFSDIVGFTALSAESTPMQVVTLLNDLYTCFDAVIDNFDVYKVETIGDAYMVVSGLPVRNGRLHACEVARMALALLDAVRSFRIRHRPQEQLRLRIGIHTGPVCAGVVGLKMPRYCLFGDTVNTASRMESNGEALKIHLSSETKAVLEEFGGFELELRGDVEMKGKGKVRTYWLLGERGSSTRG
#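 HEK293 cells stably expressing human Npr1 and cGMP GloSensor pGS-40F, loaded 2 h with 2% GloSensor reagent, given compound 30 min at room temperature. Luminescence read before and 20 min after 0.1 nM hNppA.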
# FLuc inh: Photinus pyralis luciferase inhibition; P08659; purified P. pyralis luciferase, luminescence, biochemical; Potency, µM (highest dose often 115 µM), usual class: inhibitors; 76,000 tested, 2.5% active; also: nearly all actives have a fitted effect of over 65% in size
#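 Luminescence read by CCD imaging after purified firefly luciferase (10nM final) was added to substrate buffer holding 10uM D-luciferin and 10uM ATP, pH 7.5, pre-dosed with compound.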
# SNCA viab count: reduces viability of HEK-293 SNCA reporter cells. Potency, µM (top dose mostly 57.1 µM), for the others: at the highest dose activity change, negative = cytotoxicity, usual class: cytotoxic. HEK-293-SNCA-luc viability, GF-AFC fluorescence, 24 h. 150,000 tested, 0.12% active. AID 1671193;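 also: 0% = DMSO-treated cells and -100% = medium-only wells without cells; nearly all actives have a fitted effect of over 30% in size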
#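 HEK-293-SNCA-luc cells (1500/well) plated 24 h, then exposed 24 h to a dilution series; GF-AFC added 30 min at 37C, fluorescence 405/540 nm; normalised to medium-only and DMSO wells, Hill fit.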
# HEK293 tox: HEK 293 cell cytotoxicity; HEK 293 viability, ATP luminescence (CellTiter-Glo), 48-72 h; Potency, µM (top dose mostly 115 µM), for inactives: at the highest dose activity change, negative = cytotoxicity, most hits filed as inhibitors; 94,000 tested, 6.6% active; also: nearly all actives have a fitted effect of over 60% in size
#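 Cells seeded first (HEK 293, 250 cells/well), then compound added by pintool. Incubation ran 48 or 72 hr at 37 degree Celsius. CellTiter-Glo was added and luminescence imaged after 10 min at room temperature.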
# SNCA expr inhib: SNCA gene expression inhibition; HEK-293 SNCA-luciferase knock-in, luminescence, 24 h; Potency, µM (doses to about 57.2 µM), inactives show top-dose activity change, negative = inhibition, hits mostly inhibitors; 140,000 tested, 0.17% active;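 also: plate controls were DMSO cells for no effect and cell-free wells for full effect; nearly all actives have a fitted effect of over 45% in size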
# 3T3 cytotox: cytotoxic compounds in NIH 3T3 cells; Potency, µM (titrated, usually from 96.7 µM), without a hit: at the highest dose activity change, negative = cytotoxicity, hits mostly inhibitors; NIH 3T3 viability, CellTiter-Glo ATP luminescence, 48-72 h; 94,000 tested, 4.3% active; also: nearly all actives have a fitted effect of over 55% in size
#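 First NIH 3T3 cells are plated at 400 cells/well; next compound is pinned in; then plates incubate 48 or 72 hr at 37 °C; finally CellTiter-Glo is added and luminescence read after 10 min.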
# Starred values were filed as active, the others as inactive; i = inactive; ? = inconclusive; . = no result given; [ ] = another dose, or the depositor's remark. Unless noted, calls follow the shape of the dose curve; as a rule, active = well fitted curve in the direction sought with a large enough effect; inconclusive = small, poorly fitted or top-dose-only effect, or another doubt; inactive = no such curve, though single readings can be large; an effect the other way counts as inactive or inconclusive. Unless noted, % is scaled to controls: 0 for no effect and ±100 for the full control effect; potency is read from the fitted curve at half-maximal effect.
SMILES,NPR1 antag,FLuc inh,SNCA viab count,HEK293 tox,SNCA expr inhib,3T3 cytotox
Cc1ccsc1C(=O)N1CCC2(CC1)CC(N(Cc1ccccc1)C1CC1)CCO2 (stereo unspecified),-26%,i,14%,40µM*,27%,?
COc1ccc(F)cc1-c1ccc(CN2CCCCC2C(=O)NCc2ccccc2F)cc1 (stereo unspecified),.,.,.,25µM*,.,?
CN1C[C@@H](NC(=O)c2ccccc2)C[C@H]1c1nc(-c2ccncc2)no1,1%[70.6 µM],i,0%[87.6 µM],-1%[172 µM],-10%[87.6 µM],-2%[138 µM]
Clc1ccc(-c2cnc([C@@H]3COCCN3Cc3cnc4ccccc4c3)[nH]2)s1,?,i,-17%[87.6 µM],89µM*,-24%[87.6 µM],?
Cc1cc(C)cc(C(=O)N2CCCN(c3cc(-c4ccc(Cl)cc4)[nH]n3)CC2)c1,-27%,i,3%,45µM*,-21%,?
Fc1ccc(-c2cc(-c3nc(-c4ccccc4)no3)[nH]n2)cc1,.,.,-2%,.,140%,.
COc1cc(CNc2nccc3c(=O)cc(N4CCOCC4)oc23)cc(OC)c1,-2%[70.6 µM],i,?,-14%[172 µM],-20%[87.6 µM],89µM*
O=C1NCCCCCCN(Cc2ccncc2)[C@@H]2CN(S(=O)(=O)c3ccc4c(c3)CCC4)CC[C@H]12,-17%,i,-3%,?,-3%,?
COc1cccc(-c2c(C(=O)N3CCN(C(C)=O)CC3)nc3sccn23)c1,.,.,-8%,-2%,-27%,-11%
COc1ccccc1Cn1c(-c2ccc(Cl)cc2)nc(C)c(CCO)c1=O,7%,i,4%,32µM*,-2%,?
COc1ccc(Cc2nnc3ccc(C(=O)NCCc4ccc(Cl)cc4)cn23)cc1,.,.,0%,89µM*,-9%,?
O=C(c1ccc(Cl)cc1)N1CCC(n2cc(-c3ccc(OC(F)F)cc3)[nH]c2=O)CC1,.,.,-4%,?,76%,?
COc1cccc(CNC(=O)Cn2c(-c3cccc(Cl)c3)nc(C)c(CCO)c2=O)c1,4%,i,-12%,22µM*,-15%,?
Cc1ccc(-c2cnc([C@@H]3COCCN3Cc3cn(C)c4ccccc34)[nH]2)cc1,?,i,-16%[87.6 µM],56µM*,-28%[87.6 µM],?
Cc1ccc(C2c3cc(OCc4nc(C(=O)N5CCCC5)co4)ccc3CCN2C(=O)C2CC2)cc1 (stereo unspecified),-2%,i,-8%,40µM*,-10%,?
O=C(CCC1CCN(c2cc(NC3CC3)ncn2)CC1)NCc1ccc(F)cc1,-4%,?,5%,-6%,?,-3%
COc1cccc(CNC(=O)[C@@H]2CCCN2c2nccc(Nc3ccccc3Cl)n2)c1,.,.,-13%[12.5 µM],?,-16%,?
O=C(NC1CCN(Cc2ccc(-c3ccsc3)cc2)C1)c1ccccc1Cl (stereo unspecified),.,.,-30%,45µM*,?,?
COc1ccccc1C(O)c1nc(Nc2ccc(C(C)C)cc2)n[nH]1 (stereo unspecified),-11%[70.6 µM],i,-8%[87.6 µM],100µM*,?,?
COc1ccc(Cn2c(=O)c(C(=O)NCc3cccc(C(F)(F)F)c3)nc3cccnc32)cc1,.,.,8%,?,-5%,?
COc1ccccc1Nc1ccnc(N2CCN(C(=O)c3cccc(Cl)c3)CC2)n1,.,.,-21%,?,?,?
O=C(Cc1ccc(F)cc1)NCCNC(=O)c1ccc(-c2cncnc2)cc1,.,.,.,-5%,.,-14%
